Reference: PubChem BioAssay (Tox21)
Inconclusive results are not listed. Unmarked numbers belong to inactive results. Calls come from the whole dose curve; as a rule, active = well fitted cell-killing curve with a large enough effect in the repeat runs; inconclusive = weak or mixed curves, or effect the other way; inactive = no such curve, though single readings can be large or run the other way.

assay: qHTS assay to identify small molecule antagonists of the peroxisome proliferator-activated receptor gamma (PPARg) signaling pathway - cell viability counter screen (AID 743194); conditions: PPARg-bla HEK293H viability, CellTiter-Glo luminescence, 17 h, co-treated with 50 nM rosiglitazone; series mostly up to 62.6 µM; activity change, negative = cytotoxicity: at the top concentration; note: nearly all actives have a fitted effect of over 55% in size
Description: U.S. Tox21 Program National Center for Advancing Translational Sciences [NCATS] NIH Chemical Genomics Center [NCGC] U.S. Environmental Protection Agency [EPA] National Institutes of Environmental Health Sciences [NIEHS] National Toxicology Program [NTP] U.S. Food and Drug Administration [FDA] Tox21 Assay Overview: The peroxisome proliferator-activated receptors (PPARs) are lipid-activated transcription factors of the nuclear receptor superfamily with three distinct subtypes namely PPAR alpha, PPAR delta (also called PPAR beta) and PPAR gamma (PPARg). All these subtypes heterodimerize with Retinoid X receptor (RXR) and these heterodimers regulate transcription of various genes. PPAR-gamma receptor (glitazone receptor) is involved in the regulation of glucose and lipid metabolism. To identify the compounds that activate PPAR-gamma signaling, GeneBLAzer PPAR gamma UAS-bla HEK293H cell line (Invitrogen, Carlsbad, CA, USA) containing a beta-lactamase reporter gene under the control of an Upstream Activator Sequence (UAS) was used to screen the Tox21 compound library. The cytotoxicity of the Tox21 compound library against the PPARg-bla cell line was tested in parallel by measuring the cell viability using CellTiter-Glo assay in the same wells.
Tox21 Assay Protocol Summary: PPARg-bla cells were dispensed at 3000 cells/5uL/well in 1536-well black wall/clear bottom plates using a Multidrop Combi (Thermo Fisher Scientific, Waltham, MA) dispenser. After the assay plates were incubated at 37 C and 5% CO2 for 5 h, 23 nL of compounds dissolved in DMSO, positive controls or DMSO only was transferred to the assay plate by a Pintool station (Kalypsys, San Diego, CA), followed by addition of 1ul Rosiglitazone (50 nM, final concentration in the wells). The assay plates were incubated at 37 C for 17 h, and then 1 uL of LiveBLAzerTM B/G FRET substrate was added using a Bioraptr Flying Reagent Dispenser (FRD) workstation (Beckman Coulter, Indianapolis, IN, USA). The assay plates were incubated at room temperature for 1 h and fluorescence intensity was measured by an Envision plate reader (PerkinElmer, Shelton, CT). For cell viability readout that measures cytotoxicity, 4 ul/well of CellTiter-Glo reagent was added into the assay plates using a Flying Reagent Dispenser. After 30 min incubation at room temperature, the luminescence intensity in the plates was measured using a ViewLux plate reader (PerkinElmer).
% is set by controls: 0 for no effect and ±100 for the full control effect.

Structure (SMILES)	activity change, negative = cytotoxicity
CO[Si](C)(C)OC	-9.5%
Nc1ccc(Oc2ccc(N)c(N)c2)cc1	-13%
CCCCCCCOC(=O)CCC	-6.78%
NC(=O)NS(=O)(=O)c1ccc(Cl)cc1	-1.43%
COc1cc(Cl)ccc1Cl	0.0902% [at 81.1 µM]
CC(=O)O[C@H]1CC[C@@]2(C)C(=CC[C@@H]3[C@@H]2CC[C@]2(C)C(C(C)=O)=CC[C@@H]32)C1	4.37%
CN1CCC[C@@H]1Cc1c[nH]c2ccc(CCS(=O)(=O)c3ccccc3)cc12	0.173%
CCCCCCCCc1ccc(S(=O)(=O)O)cc1	0.285%
COc1ccc2nc(NC(=O)Nc3ccccc3)sc2c1	-1.91%
O=Cc1ccc(O)c(O)c1O	4.81%
CN1CCN(c2c(F)cc3c(=O)c(C(=O)O)cn4c3c2SCC4)CC1	-0.38%
CCN(CC)CCNC(=O)COc1ccc(Cl)cc1	-6.24%
Cc1ccc([N+](=O)[O-])cc1Cl	-8.25% [at 81.1 µM]
CCOC(=O)c1ccccc1O	9.31%
O=C(Cl)c1cccc([N+](=O)[O-])c1	-10.9%
C[C@@H]1CN(c2c(F)c(F)c3c(=O)c(C(=O)O)cn(C4CC4)c3c2F)C[C@H](C)N1	9.89% [at 29.1 µM]
CN(CCCN1c2ccccc2CCc2ccccc21)CC(=O)c1ccc(Cl)cc1	8.07%
NNS(=O)(=O)c1ccc(Oc2ccc(S(=O)(=O)NN)cc2)cc1	-0.663%
CCCCNC(=S)NCCCC	-9.5%
CC(C)S	12% [at 81.1 µM]

Structure (SMILES)	activity change, negative = cytotoxicity
C=Cc1ccccc1	9.51%
O=C1CCCCC1C1CCCCC1 (stereo not given)	-1.53%
CCC/C=C/CO	-9.92%
C=CCCC=C	23.3% [at 81.1 µM]
CC1(C)S[C@@H]2[C@H](NC(=O)C(C(=O)O)c3ccccc3)C(=O)N2[C@H]1C(=O)O (stereo not given in full)	17.3%
O=c1[nH]c(=O)n([C@H]2C[C@H](O)[C@@H](CO)O2)cc1C(F)(F)F	5.35%
COc1cc(N)c(Cl)cc1C(=O)NC1CCN(Cc2ccccc2)CC1	-1.35%
CCc1cc2cc(OC)c(OC)cc2c(Cc2ccccc2)n1	17.5%
O=C(CCCl)NCc1ccccc1	-10.7%
N#CSCC(=O)O	-5.99%
CCOC(=O)[C@H](CCc1ccccc1)N[C@@H](C)C(=O)N1Cc2cc(OC)c(OC)cc2C[C@H]1C(=O)O	-4.65%
CCCCC(CC)COC(=O)COc1cc(Cl)c(Cl)cc1Cl (stereo not given)	14.5%
NCCCN1CCN(CCCN)CC1	-3.98%
CCCCNc1cc(C(=O)O)cc(S(N)(=O)=O)c1Oc1ccccc1	-17.9%
O=C(O)C(=O)Cc1c[nH]c2ccccc12	-19.1%
C[C@]12CCC(=O)C=C1CC[C@@H]1[C@@H]2CC[C@@]2(C)[C@H]1CC[C@]2(O)C(=O)CO	-7.85%
O=CCCc1ccccc1	15.7%
CCOc1ccc2nc(N)sc2c1	0.668%
CC(C)c1ccccc1	1.39% [at 81.1 µM]
CCOC(=O)c1cc(=O)c2c(OCC(COc3cccc4oc(C(=O)OCC)cc(=O)c34)OC(=O)[C@@H](N)CCCCN)cccc2o1	-0.636%
